About 83,000 compounds went through this panel and 20% of them were active in at least one assay; those are over-represented in the sample as a whole.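 The test compound was applied at a single concentration to cells in 96-well plates for 48 hours, and percent growth was recorded.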 Calls of active or inactive are those of the source. Rule for the calls: active = growth percent below 10; inactive = the rest.
What was measured:
Assay in all cases: NCI-60 one-dose screen, 48 h (100 = growth as untreated, 0 = no growth, -100 = all killed)
Settings in all cases: 10 µM unless noted
SR leukemia = tested on: SR leukemia
RPMI-8226 leukemia = tested on: RPMI-8226 leukemia
OVCAR-8 ovarian = tested on: OVCAR-8 ovarian
OVCAR-5 ovarian = tested on: OVCAR-5 ovarian
OVCAR-4 ovarian = tested on: OVCAR-4 ovarian
SK-OV-3 ovarian = tested on: SK-OV-3 ovarian
IGROV1 ovarian = tested on: IGROV1 ovarian
OVCAR-3 ovarian = tested on: OVCAR-3 ovarian
HS 578T breast = tested on: HS 578T breast
NCI/ADR-RES ovarian = tested on: NCI/ADR-RES ovarian
BT-549 breast = tested on: BT-549 breast
MDA-MB-435 melanoma = tested on: MDA-MB-435 melanoma
MCF7 breast = tested on: MCF7 breast
HCT-116 colon = tested on: HCT-116 colon
HCC-2998 colon = tested on: HCC-2998 colon
KM12 colon = tested on: KM12 colon
T-47D breast = tested on: T-47D breast
SW-620 colon = tested on: SW-620 colon

Measured: growth

O=C(CC(O)c1ccncc1)c1ccccc1 (configuration not stated)
inactive: SR leukemia 82.1% | RPMI-8226 leukemia 97.9% | OVCAR-5 ovarian 104% | SK-OV-3 ovarian 41.9% | IGROV1 ovarian 18% | NCI/ADR-RES ovarian 65.2% | MDA-MB-435 melanoma 105% | HCT-116 colon 15.5% | HCC-2998 colon 19.2% | KM12 colon 38.2%
active: OVCAR-8 ovarian -36.8% | OVCAR-4 ovarian -29.2% | OVCAR-3 ovarian -60.5% | HS 578T breast -21.8% | BT-549 breast -63.7% | MCF7 breast -24.2%

Cc1cc(C)c(S(=O)(=O)N2CCN(c3cc4c(cc3F)c(=O)c(C(=O)O)cn4C3CC3)CC2)c(C)c1
inactive: SR leukemia 39.1% | RPMI-8226 leukemia 22.4% | OVCAR-8 ovarian 59.5% | OVCAR-5 ovarian 42.2% | OVCAR-4 ovarian 75.6% | SK-OV-3 ovarian 81.6% | IGROV1 ovarian 35.7% | OVCAR-3 ovarian 91.3% | NCI/ADR-RES ovarian 69.9% | T-47D breast 62.9% | BT-549 breast 77.3% | MDA-MB-435 melanoma 76.1% | SW-620 colon 79.8% | MCF7 breast 54% | HCT-116 colon 32.2% | HCC-2998 colon 47.7% | KM12 colon 60.7%

CNC(C)=O
inactive: SR leukemia 88.2% | RPMI-8226 leukemia 103% | OVCAR-8 ovarian 102% | OVCAR-5 ovarian 95.8% | OVCAR-4 ovarian 104% | SK-OV-3 ovarian 102% | IGROV1 ovarian 105% | OVCAR-3 ovarian 75.8% | NCI/ADR-RES ovarian 102% | BT-549 breast 76.3% | MDA-MB-435 melanoma 105% | SW-620 colon 105% | MCF7 breast 90.5% | HCT-116 colon 105% | HCC-2998 colon 101% | KM12 colon 106%

CCn1cc(C(=O)O)c(=O)c2cc(F)c(N3CCN(S(=O)(=O)c4cccc5ccccc45)CC3)cc21
inactive: OVCAR-5 ovarian 15.5% | OVCAR-4 ovarian 23.9% | SK-OV-3 ovarian 15.6% | IGROV1 ovarian 13.7% | NCI/ADR-RES ovarian 21.4% | MDA-MB-435 melanoma 11.4% | SW-620 colon 22.8% | MCF7 breast 14.6% | HCC-2998 colon 31.6% | KM12 colon 11.7%
active: SR leukemia 2.85% | RPMI-8226 leukemia 6.47% | OVCAR-8 ovarian 8.43% | OVCAR-3 ovarian -6.25% | T-47D breast 5.29% | BT-549 breast -4.35% | HCT-116 colon 5.45%

COc1ccc(NC(=O)CSc2nc3ccc(Cl)cc3c(=O)n2-c2ccccc2C(F)(F)F)c(OC)c1OC
inactive: SR leukemia 89.6% | RPMI-8226 leukemia 83.3% | OVCAR-8 ovarian 39.3% | OVCAR-5 ovarian 96.9% | SK-OV-3 ovarian 30.2% | IGROV1 ovarian 75.3% | OVCAR-3 ovarian 82.5% | NCI/ADR-RES ovarian 72.4% | T-47D breast 61.9% | BT-549 breast 72.8% | MDA-MB-435 melanoma 92.3% | SW-620 colon 94% | MCF7 breast 78.9% | HCT-116 colon 70.1% | HCC-2998 colon 99% | KM12 colon 95.7%
active: OVCAR-4 ovarian -4.33%

CCC1CCc2nc3sc(C(=O)Nc4ccccc4F)c(N)c3cc2C1 (configuration not stated)
inactive: SR leukemia 16.8% | RPMI-8226 leukemia 47.5% | OVCAR-8 ovarian 83.3% | OVCAR-5 ovarian 87.6% | OVCAR-4 ovarian 90.9% | SK-OV-3 ovarian 80.7% | IGROV1 ovarian 88.3% | HS 578T breast 70% | NCI/ADR-RES ovarian 62.5% | T-47D breast 87.4% | BT-549 breast 76% | SW-620 colon 36.4% | MCF7 breast 18.9% | HCT-116 colon 63.8% | HCC-2998 colon 91.6% | KM12 colon 35.3%
active: MDA-MB-435 melanoma -15.5%

CCC(C)NCC(=O)O (configuration not stated)
inactive: SR leukemia 93.5% | RPMI-8226 leukemia 90.1% | OVCAR-8 ovarian 110% | OVCAR-5 ovarian 96% | OVCAR-4 ovarian 105% | SK-OV-3 ovarian 106% | IGROV1 ovarian 110% | OVCAR-3 ovarian 111% | NCI/ADR-RES ovarian 110% | T-47D breast 86.3% | BT-549 breast 110% | MDA-MB-435 melanoma 101% | SW-620 colon 105% | MCF7 breast 103% | HCT-116 colon 99.9% | HCC-2998 colon 101% | KM12 colon 105%

COc1cc(NCCN=C(N)NC(N)=NC(C)C)c2ncccc2c1
inactive: SR leukemia 74.8% | RPMI-8226 leukemia 73.3% | OVCAR-8 ovarian 87% | OVCAR-5 ovarian 80.2% | SK-OV-3 ovarian 92.3% | NCI/ADR-RES ovarian 99.4% | BT-549 breast 52.4% | MDA-MB-435 melanoma 103% | SW-620 colon 88.4% | HCT-116 colon 28.1% | HCC-2998 colon 82.9% | KM12 colon 29.9%
active: OVCAR-4 ovarian -40.1% | IGROV1 ovarian -4.12% | OVCAR-3 ovarian 6.45% | T-47D breast -5.22% | MCF7 breast -55.7%

CCCCCC(=O)OCc1ccccc1
inactive: SR leukemia 85.4% | RPMI-8226 leukemia 102% | OVCAR-8 ovarian 102% | OVCAR-5 ovarian 105% | OVCAR-4 ovarian 110% | SK-OV-3 ovarian 93.7% | IGROV1 ovarian 96.7% | OVCAR-3 ovarian 102% | NCI/ADR-RES ovarian 100% | T-47D breast 95.2% | BT-549 breast 84.5% | MDA-MB-435 melanoma 96.3% | SW-620 colon 98.1% | MCF7 breast 97.4% | HCT-116 colon 93.8% | HCC-2998 colon 96.9% | KM12 colon 98.1%

c1ccc2nc(-c3ccc4ccccc4n3)ccc2c1
inactive: SR leukemia 86.8% | RPMI-8226 leukemia 90.8% | OVCAR-8 ovarian 98.6% | OVCAR-5 ovarian 97.2% | OVCAR-4 ovarian 92.3% | SK-OV-3 ovarian 90.1% | IGROV1 ovarian 79.5% | OVCAR-3 ovarian 97.4% | HS 578T breast 105% | NCI/ADR-RES ovarian 99.7% | BT-549 breast 93.7% | MDA-MB-435 melanoma 91.9% | MCF7 breast 61.8% | HCT-116 colon 88.7% | HCC-2998 colon 101% | KM12 colon 90.4%

COc1ccc(-c2cn[nH]c2-c2cc(OC)c3c(c2)OCO3)cc1
active: SR leukemia 5.61% | RPMI-8226 leukemia -1.3% | SK-OV-3 ovarian -1.1% | IGROV1 ovarian -17.2% | OVCAR-3 ovarian -12.3% | NCI/ADR-RES ovarian 5.12% | MDA-MB-435 melanoma -55.4%
inactive: OVCAR-8 ovarian 11.7% | OVCAR-5 ovarian 46.1% | OVCAR-4 ovarian 51% | T-47D breast 44% | BT-549 breast 59.3% | SW-620 colon 21.9% | MCF7 breast 13.1% | HCT-116 colon 13.6% | HCC-2998 colon 16.8% | KM12 colon 17.6%

COc1ccccc1CNCCCN1C(=O)c2ccc3c4c(ccc(c24)C1=O)C(=O)N(CCCNCCCCNCCCCN)C3=O
inactive: RPMI-8226 leukemia 17.3% | OVCAR-5 ovarian 24.5% | SK-OV-3 ovarian 28% | NCI/ADR-RES ovarian 62.2% | BT-549 breast 102%
active: SR leukemia 2.93% | OVCAR-8 ovarian -18.2% | OVCAR-4 ovarian -33.8% | IGROV1 ovarian -57.8% | OVCAR-3 ovarian 1.36% | T-47D breast -1.05% | MDA-MB-435 melanoma -59.7% | SW-620 colon 2.99% | MCF7 breast -34.9% | HCT-116 colon 3.34% | HCC-2998 colon -4.93% | KM12 colon 5.46%

NC(CC(N)C(=O)O)C(=O)O (configuration not stated)
inactive: SR leukemia 89.9% | RPMI-8226 leukemia 98.6% | OVCAR-8 ovarian 100% | OVCAR-5 ovarian 97% | OVCAR-4 ovarian 99.2% | SK-OV-3 ovarian 111% | IGROV1 ovarian 108% | OVCAR-3 ovarian 107% | NCI/ADR-RES ovarian 107% | T-47D breast 92.9% | BT-549 breast 105% | MDA-MB-435 melanoma 103% | SW-620 colon 104% | MCF7 breast 98.7% | HCT-116 colon 102% | HCC-2998 colon 99.3% | KM12 colon 113%

CCCCCCCCCCCCNC(=S)N/N=C/c1ccc(Cl)c(Cl)c1
inactive: SR leukemia 93.8% | RPMI-8226 leukemia 102% | OVCAR-8 ovarian 100% | OVCAR-5 ovarian 93.9% | OVCAR-4 ovarian 99.3% | SK-OV-3 ovarian 114% | IGROV1 ovarian 119% | OVCAR-3 ovarian 111% | NCI/ADR-RES ovarian 113% | T-47D breast 94.9% | BT-549 breast 120% | MDA-MB-435 melanoma 98.8% | SW-620 colon 110% | MCF7 breast 102% | HCT-116 colon 102% | HCC-2998 colon 106% | KM12 colon 102%

CN(C)c1ncc(-c2ccc(C(F)(F)F)cc2)c(NC2CCCCCC2)n1
inactive: SR leukemia 77.5% | OVCAR-8 ovarian 49.8% | OVCAR-5 ovarian 87.3% | OVCAR-4 ovarian 45.4% | SK-OV-3 ovarian 83.1% | IGROV1 ovarian 78.6% | OVCAR-3 ovarian 26.5% | NCI/ADR-RES ovarian 82.1% | T-47D breast 35.1% | BT-549 breast 90.3% | MDA-MB-435 melanoma 65.4% | SW-620 colon 58.1% | MCF7 breast 41.2% | HCT-116 colon 44.1% | HCC-2998 colon 72.2% | KM12 colon 54.4%
active: RPMI-8226 leukemia 1.63%

C[C@]12CC[C@@H]3c4cc(O)c(O)cc4CC[C@H]3[C@@H]1CC[C@@H]2O
inactive: RPMI-8226 leukemia 30.9% | OVCAR-8 ovarian 51.6% | OVCAR-5 ovarian 98% | OVCAR-4 ovarian 49.7% | SK-OV-3 ovarian 29.5% | IGROV1 ovarian 60.2% | OVCAR-3 ovarian 11.5% | NCI/ADR-RES ovarian 28.5% | T-47D breast 30.4% | BT-549 breast 37.7% | MCF7 breast 17.8% | HCT-116 colon 37.9% | HCC-2998 colon 91.4% | KM12 colon 74.5%
active: SR leukemia 9.22% | MDA-MB-435 melanoma -45%

COc1cc(NC(=O)CSc2nc3ccc(C)cc3c(=O)n2-c2ccccc2)cc(OC)c1OC
inactive: SR leukemia 42.3% | RPMI-8226 leukemia 76.3% | OVCAR-8 ovarian 87.4% | OVCAR-5 ovarian 99.5% | OVCAR-4 ovarian 68.9% | SK-OV-3 ovarian 107% | IGROV1 ovarian 89.6% | OVCAR-3 ovarian 84.4% | NCI/ADR-RES ovarian 75.5% | T-47D breast 81.7% | BT-549 breast 79.8% | MDA-MB-435 melanoma 47.5% | SW-620 colon 87.6% | MCF7 breast 91.1% | HCT-116 colon 87% | HCC-2998 colon 97.5% | KM12 colon 75.1%

Nc1c(C(=O)c2ccc(F)cc2)sc2nc3c(cc12)CCCC3
inactive: SR leukemia 46.3% | RPMI-8226 leukemia 77.6% | OVCAR-8 ovarian 78.5% | OVCAR-5 ovarian 97% | OVCAR-4 ovarian 83.9% | SK-OV-3 ovarian 73.1% | IGROV1 ovarian 77.1% | OVCAR-3 ovarian 87.6% | NCI/ADR-RES ovarian 44.8% | T-47D breast 79.9% | BT-549 breast 90.7% | MDA-MB-435 melanoma 22.5% | SW-620 colon 81% | MCF7 breast 80.4% | HCT-116 colon 72.2% | HCC-2998 colon 76.7% | KM12 colon 66.2%

Source: PubChem BioAssay (NCI)
